# Measurements as given in the supplement of paper PMC3342239.
# Structures can show the parent of a compound that is named as a salt.
# Tested on: Saccharomyces cerevisiae
# Assay: fraction of cells in G1 phase (DNA content, flow cytometry); higher = more cells with unreplicated DNA (G1 delay)
# Details: temperature: 30 C; YPD; BY4741 PDR5+ SNQ2+; drug added to: actively dividing cells; 4.33 h
# Description: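 S. cerevisiae cultures in YPD at 30°C were treated with each drug of the Enzo FDA-approved library at 20 µg/ml (final µM given per drug). Cells were fixed after 6–7 h (S1) or 6 h (S2), or after 4.33 h for BY4741 (S3), then stained with SYTOX Green. %G1 is the Dean-Jett-Fox G1 peak area divided by the G1+G2/M peak areas, written as a fraction and averaged over at least two independent experiments. DMSO reference: mean ~0.49; >0.60 is called High G1 and <0.3876 Low G1. Scale: lower means mitotic delay.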
row,SMILES,fraction of cells in G1 phase
1,O=C1CCc2ccc(OCCCCN3CCN(c4cccc(Cl)c4Cl)CC3)cc2N1 [Aripiprazole] (44.6034 µM),0.411
2,CC(=O)[C@]1(O)Cc2c(O)c3c(c(O)c2[C@@H](O[C@H]2C[C@H](N)[C@H](O)[C@H](C)O2)C1)C(=O)c1ccccc1C3=O [Idarubicin] (40.2005 µM),0.14
3,NC1CCN(c2c(F)cc3c(=O)c(C(=O)O)cn(C4CC4)c3c2Cl)C1 (stereo not given) [Clinafloxacin HCl] (54.6755 µM),0.359

# Same assay, conditions: temperature: 30 C; YPD; JTY2953 pdr5 snq2 (sensitized); drug added to: actively dividing cells; 6 h
row,SMILES,fraction of cells in G1 phase
1,O=C1CCc2ccc(OCCCCN3CCN(c4cccc(Cl)c4Cl)CC3)cc2N1 [Aripiprazole] (44.6034 µM),0.762
2,CCOC(=O)C1=C(C)NC(C)=C(C(=O)OC)C1c1cccc(Cl)c1Cl (stereo not given) [Felodipine] (52.0478 µM),0.609
3,C[C@H](CS)C(=O)N1CCC[C@H]1C(=O)O [Captopril] (92.0434 µM),0.436

# Same assay, conditions: temperature: 30 C; YPD; JTY2953 pdr5 snq2 (sensitized); drug added to: cultures diluted from stationary phase; 6-7 h
row,SMILES,fraction of cells in G1 phase
1,C[C@]12CC[C@@H]3c4ccc(O)cc4C[C@@H](CCCCCCCCC[S+]([O-])CCCC(F)(F)C(F)(F)F)[C@H]3[C@@H]1CC[C@@H]2O (stereo not given in full) [Fulvestrant] (32.9606 µM),0.458
2,CC(C)(C#N)c1cc(Cn2cncn2)cc(C(C)(C)C#N)c1 [Anastrozole] (68.1723 µM),0.518
3,CN1CCN(CC(=O)N2c3ccccc3C(=O)Nc3cccnc32)CC1 [Pirenzepine 2HCl] (56.9133 µM),0.534
4,O=C1CCc2ccc(OCCCCN3CCN(c4cccc(Cl)c4Cl)CC3)cc2N1 [Aripiprazole] (44.6034 µM),0.854
5,CC(C)NCC(O)c1ccc(NS(C)(=O)=O)cc1 (stereo not given) [Sotalol HCl] (73.4298 µM),0.535
6,Cc1c(Cl)cccc1Nc1ccccc1C(=O)O [Tolfenamic acid] (76.4204 µM),0.53
7,CC[N+](CC)(CC)CCOc1cccc(OCC[N+](CC)(CC)CC)c1OCC[N+](CC)(CC)CC [Gallamine triethiodide] (39.1519 µM),0.516
8,O=C(N[C@H](CO)[C@H](O)c1ccc([N+](=O)[O-])cc1)C(Cl)Cl [Chloramphenicol] (61.8937 µM),0.482
9,NC1CCN(c2nc3c(cc2F)c(=O)c(C(=O)O)cn3-c2ccc(F)cc2F)C1 (stereo not given) [Tosufloxacin] (49.4619 µM),0.428
10,COc1cc([C@@H]2c3cc4c(cc3[C@@H](O[C@@H]3O[C@@H]5CO[C@@H](C)O[C@H]5[C@H](O)[C@H]3O)[C@H]3COC(=O)[C@H]23)OCO4)cc(OC)c1O [Etoposide] (33.9806 µM),0.496
11,CN1CCN(C2=Nc3cc(F)ccc3Cc3ccccc32)CC1 [Fluperlapine] (64.6434 µM),0.512
12,Cc1ccccc1C(OCCN(C)C)c1ccccc1 (stereo not given) [Orphenadrine citrate] (43.3369 µM),0.522
13,CCOC(=O)C1=C(C)NC(C)=C(C(=O)OC)C1c1cccc(Cl)c1Cl (stereo not given) [Felodipine] (52.0478 µM),0.683
14,CC(=O)[C@]1(O)Cc2c(O)c3c(c(O)c2[C@@H](O[C@H]2C[C@H](N)[C@H](O)[C@H](C)O2)C1)C(=O)c1ccccc1C3=O [Idarubicin] (40.2005 µM),0.291
15,COc1ccccc1O [Guaiacol] (161.108 µM),0.531
16,NC1CCN(c2c(F)cc3c(=O)c(C(=O)O)cn(C4CC4)c3c2Cl)C1 (stereo not given) [Clinafloxacin HCl] (54.6755 µM),0.254
17,CC[C@@]1(O)C(=O)OCc2c1cc1n(c2=O)Cc2cc3c(CN(C)C)c(O)ccc3nc2-1 [Topotecan] (47.4544 µM),0.481

row,SMILES,fraction of cells in G1 phase
1,CCOc1nc2cccc(C(=O)O)c2n1Cc1ccc(-c2ccccc2-c2nnn[nH]2)cc1 [Candesartan] (45.4065 µM),0.506
2,COc1cc2c3cc1Oc1cc(ccc1O)C[C@@H]1c4c(cc(OC)c(O)c4Oc4ccc(cc4)C[C@@H]3N(C)CC2)CC[N+]1(C)C [Tubocurarine Cl  (+)] (32.8004 µM),0.464
3,CC1=C(/C=C/C(C)=C/C=C/C(C)=C/C(=O)O)C(C)(C)CCC1 [Retinoic acid] (66.5679 µM),0.524
4,CC(CCc1ccc(O)cc1)NCCc1ccc(O)c(O)c1 (stereo not given) [Dobutamine HCl] (66.3594 µM),0.528
5,C[C@]12C=CC(=O)C=C1CC[C@@H]1[C@@H]2C(=O)C[C@@]2(C)[C@H]1CC[C@]2(O)C(=O)CO [Prednisone] (55.7976 µM),0.496
6,COc1c(C)c2c(c(O)c1C/C=C(\C)CCC(=O)O)C(=O)OC2 [Mycophenolic acid] (62.4326 µM),0.54
7,C[C@H](CS)C(=O)N1CCC[C@H]1C(=O)O [Captopril] (92.0434 µM),0.633
8,NC(=O)c1ncn([C@@H]2O[C@H](CO)[C@@H](O)[C@H]2O)n1 [Ribavirin] (81.8972 µM),0.481
9,CO[C@@H]1[C@@H](OC(N)=O)[C@@H](O)[C@H](Oc2ccc3c(O)c(NC(=O)c4ccc(O)c(CC=C(C)C)c4)c(=O)oc3c2C)OC1(C)C [Novobiocin Na] (32.6456 µM),0.513
10,CC(=O)[C@@]1(O)CC[C@H]2[C@@H]3CCC4=CC(=O)CC[C@]4(C)[C@H]3CC[C@@]21C [17- hydroxyprogesterone] (60.5196 µM),0.515
11,Cc1scc2c1N(C(=O)CN1CCN(C)CC1)c1ccccc1NC2=O [Telenzepine 2HCl] (53.9845 µM),0.498
12,CO[C@H]1/C=C/O[C@@]2(C)Oc3c(C)c(O)c4c(O)c(c(/C=N/N5CCN(C)CC5)c(O)c4c3C2=O)NC(=O)/C(C)=C\C=C\[C@H](C)[C@H](O)[C@@H](C)[C@@H](O)[C@@H](C)[C@H](OC(C)=O)[C@@H]1C [Rifampicin] (24.3025 µM),0.502
13,O=C(C1CCCCC1)N1CC(=O)N2CCc3ccccc3C2C1 (stereo not given) [Praziquantel] (64.0173 µM),0.441
14,Cc1ccc(S(=O)(=O)NC(=O)NN2CCCCCC2)cc1 [Tolazamide] (64.2249 µM),0.516
15,C=C1C[C@H]2[C@@H]3C=C(C)C4=CC(=O)CC[C@]4(C)[C@H]3CC[C@]2(C)[C@@]1(OC(C)=O)C(C)=O [Melengestrol acetate] (50.4374 µM),0.569
16,C=CCc1ccccc1OCC(O)CNC(C)C (stereo not given) [Alprenolol HCl] (80.2066 µM),0.52
17,CC(C)NCC(O)c1ccc2ccccc2c1 (stereo not given) [Pronethalol HCl] (87.2126 µM),0.502
